Results published in PubChem BioAssay (NCI).
About 83,000 compounds went through this panel and 20% of them were active in at least one assay; those are over-represented in the sample as a whole.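 Interpretation: 100, growth as untreated; towards 0, rising growth inhibition; 0, no net growth; 0 to -100, cell death. Compounds scoring below 10 were considered active.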 Active and inactive are the calls of the source.

What was measured:
Assay in all cases: NCI-60 one-dose screen, 48 h (100 = growth as untreated, 0 = no growth, -100 = all killed)
Conditions in all cases: 10 µM unless noted
NCI-H23 lung = system: NCI-H23 lung
NCI-H226 lung = system: NCI-H226 lung
NCI-H322M lung = system: NCI-H322M lung
HOP-62 NSCLC = system: HOP-62 NSCLC
HOP-92 NSCLC = system: HOP-92 NSCLC
NCI-H522 lung = system: NCI-H522 lung
A549/ATCC NSCLC = system: A549/ATCC NSCLC
786-0 renal = system: 786-0 renal
COLO 205 colon = system: COLO 205 colon
DU-145 prostate = system: DU-145 prostate
K-562 leukemia = system: K-562 leukemia
MALME-3M melanoma = system: MALME-3M melanoma
MDA-MB-231 breast = system: MDA-MB-231 breast
RXF 393 renal = system: RXF 393 renal
SF-268 CNS = system: SF-268 CNS
SF-295 CNS = system: SF-295 CNS
SF-539 CNS = system: SF-539 CNS
UACC-257 melanoma = system: UACC-257 melanoma
M14 melanoma = system: M14 melanoma

Measured: growth

COc1ccc(NC(=O)c2sc3nc(C)c(C(O)c4ccccc4)cc3c2N)cc1 (stereo not drawn)
active: COLO 205 colon -5.84% | K-562 leukemia 8.04% | RXF 393 renal -7.22% | SF-539 CNS -4.84% | M14 melanoma 7.65%
inactive: NCI-H23 lung 28.7% | NCI-H226 lung 57.9% | NCI-H322M lung 56.8% | HOP-62 NSCLC 28.2% | HOP-92 NSCLC 78.9% | NCI-H522 lung 10.2% | A549/ATCC NSCLC 24.9% | 786-0 renal 40.7% | DU-145 prostate 14.1% | MALME-3M melanoma 38% | MDA-MB-231 breast 27.7% | SF-268 CNS 50.3% | SF-295 CNS 23.1% | UACC-257 melanoma 64.4%

COc1cc2oc(-c3cccc(NC(=O)c4ccc5c(c4)OCO5)c3)cc(=O)c2c(OC)c1OC
active: HOP-92 NSCLC -6.11%
inactive: NCI-H23 lung 52.9% | NCI-H226 lung 65.7% | NCI-H322M lung 43.5% | HOP-62 NSCLC 54.4% | NCI-H522 lung 36.7% | A549/ATCC NSCLC 51.3% | 786-0 renal 19.5% | COLO 205 colon 68.1% | DU-145 prostate 52.9% | K-562 leukemia 17.4% | MALME-3M melanoma 76.4% | MDA-MB-231 breast 64.3% | RXF 393 renal 46.5% | SF-268 CNS 48.1% | SF-295 CNS 53.9% | SF-539 CNS 57% | UACC-257 melanoma 77.3% | M14 melanoma 49.3%

CCCCCn1sc(=O)n(Cc2ccc(CNC(=O)OCc3ccc4c(Cl)cc(Cl)c(O)c4n3)cc2)c1=O
inactive: NCI-H23 lung 73.2% | NCI-H226 lung 65.8% | NCI-H322M lung 55.7% | HOP-62 NSCLC 41.7% | HOP-92 NSCLC 76.2% | NCI-H522 lung 66.1% | A549/ATCC NSCLC 49.7% | 786-0 renal 61.2% | COLO 205 colon 106% | DU-145 prostate 63.9% | K-562 leukemia 45.8% | MALME-3M melanoma 70.4% | MDA-MB-231 breast 75.6% | RXF 393 renal 32.5% | SF-268 CNS 66.6% | SF-295 CNS 35.1% | SF-539 CNS 77.1% | UACC-257 melanoma 87.9% | M14 melanoma 58.8%

C=CC(=O)NCCOc1cccc(Nc2cc(NCCCNC(=O)C3CCC3)c(Br)cn2)c1
active: NCI-H23 lung -25.8% | NCI-H226 lung -14.1% | NCI-H322M lung -6.07% | HOP-62 NSCLC -22.4% | HOP-92 NSCLC -28.5% | NCI-H522 lung -19.3% | A549/ATCC NSCLC -16.7% | 786-0 renal -35.7% | COLO 205 colon -42.7% | DU-145 prostate 8.96% | K-562 leukemia 9.43% | MALME-3M melanoma -19% | MDA-MB-231 breast -25.6% | RXF 393 renal -77% | SF-268 CNS -25.3% | SF-295 CNS 2.75% | SF-539 CNS -58.3% | UACC-257 melanoma -11.6% | M14 melanoma -18.7%

CN1CCCc2cc(/C=C3/SC(=S)N(CCc4ccc(O)cc4)C3=O)ccc21
inactive: NCI-H23 lung 94.1% | NCI-H226 lung 88.5% | NCI-H322M lung 95.1% | HOP-62 NSCLC 101% | NCI-H522 lung 43.8% | A549/ATCC NSCLC 87.3% | 786-0 renal 87.6% | COLO 205 colon 112% | DU-145 prostate 85.9% | K-562 leukemia 27.6% | MALME-3M melanoma 96.6% | MDA-MB-231 breast 81.8% | RXF 393 renal 94.6% | SF-268 CNS 76.3% | SF-295 CNS 99.7% | SF-539 CNS 84.8% | UACC-257 melanoma 93.2% | M14 melanoma 78.6%

CCN(CC)CCOc1ccc(Nc2ncc3cc(-c4ccc(O)cc4)c(=O)n(C)c3n2)cc1
active: 786-0 renal -76.5% | K-562 leukemia -53.5% | MALME-3M melanoma -43.8% | RXF 393 renal -5.94% | SF-539 CNS -1.13%
inactive: NCI-H23 lung 69.8% | NCI-H226 lung 43.8% | NCI-H322M lung 47.7% | HOP-62 NSCLC 49.9% | HOP-92 NSCLC 76.6% | NCI-H522 lung 27.3% | A549/ATCC NSCLC 49% | COLO 205 colon 38.4% | DU-145 prostate 85.5% | MDA-MB-231 breast 43.1% | SF-268 CNS 45% | SF-295 CNS 98.5% | UACC-257 melanoma 66.6% | M14 melanoma 57.5%

N#Cc1c(NC(=O)c2cccs2)[n+]([O-])c2ccc(Cl)cc2[n+]1[O-]
inactive: NCI-H23 lung 103% | NCI-H226 lung 92.1% | NCI-H322M lung 108% | HOP-62 NSCLC 95.7% | HOP-92 NSCLC 94.8% | NCI-H522 lung 93.7% | A549/ATCC NSCLC 122% | 786-0 renal 107% | COLO 205 colon 113% | DU-145 prostate 121% | K-562 leukemia 106% | MALME-3M melanoma 92% | MDA-MB-231 breast 82.7% | RXF 393 renal 127% | SF-268 CNS 106% | SF-295 CNS 93.8% | SF-539 CNS 108% | UACC-257 melanoma 120% | M14 melanoma 80.2%

COc1ccc(C2C3=C(COC3=O)N(CCO)c3cc4c(cc32)OCCO4)cc1OC (stereo not drawn)
inactive: NCI-H23 lung 34.3% | NCI-H226 lung 41.2% | NCI-H322M lung 51.4% | HOP-62 NSCLC 46.3% | A549/ATCC NSCLC 51.2% | 786-0 renal 27.7% | DU-145 prostate 14.6% | K-562 leukemia 27.6% | MALME-3M melanoma 41.7% | MDA-MB-231 breast 56.8% | SF-268 CNS 51.7% | UACC-257 melanoma 44.1% | M14 melanoma 13.6%
active: NCI-H522 lung -13.9% | COLO 205 colon -4.68% | RXF 393 renal 5.27% | SF-295 CNS 3.18% | SF-539 CNS -2.02%

N#C/C(=C\c1ccc(-c2ccc(Cl)cc2)o1)c1ccc(Cl)cc1
inactive: NCI-H23 lung 63.2% | NCI-H226 lung 30% | NCI-H322M lung 69.2% | HOP-62 NSCLC 46.8% | NCI-H522 lung 81% | A549/ATCC NSCLC 35.4% | COLO 205 colon 77.1% | DU-145 prostate 82.1% | K-562 leukemia 82.4% | MALME-3M melanoma 62.9% | MDA-MB-231 breast 32.6% | RXF 393 renal 62.8% | SF-268 CNS 81.2% | SF-295 CNS 51.9% | SF-539 CNS 56.9% | UACC-257 melanoma 100% | M14 melanoma 81.4%
active: HOP-92 NSCLC 5.34% | 786-0 renal -0.442%

CCOC(=O)c1c(-c2ccc(Cl)cc2)c(C#N)c2c(C#N)c(N)nn2c1N
inactive: NCI-H23 lung 85.9% | NCI-H226 lung 87.4% | NCI-H322M lung 83.4% | HOP-62 NSCLC 74.9% | HOP-92 NSCLC 63.1% | NCI-H522 lung 37.4% | A549/ATCC NSCLC 51.3% | 786-0 renal 82.6% | COLO 205 colon 69.8% | DU-145 prostate 74.9% | K-562 leukemia 15.4% | MALME-3M melanoma 72.9% | MDA-MB-231 breast 75.7% | RXF 393 renal 77% | SF-268 CNS 77.3% | SF-295 CNS 57.2% | SF-539 CNS 71.6% | UACC-257 melanoma 60.3% | M14 melanoma 75.5%

COc1ccc(Nc2ncc(C(N)=O)c(NCCCNC(=O)C3CCC3)n2)cc1
active: COLO 205 colon 3.6%
inactive: NCI-H23 lung 76.9% | NCI-H226 lung 62.7% | NCI-H322M lung 79% | HOP-62 NSCLC 35.9% | HOP-92 NSCLC 60.6% | NCI-H522 lung 77.1% | A549/ATCC NSCLC 83.1% | 786-0 renal 74.1% | DU-145 prostate 77.3% | K-562 leukemia 39.5% | MALME-3M melanoma 95.2% | MDA-MB-231 breast 26.5% | RXF 393 renal 17% | SF-268 CNS 80.9% | SF-295 CNS 75.7% | SF-539 CNS 14.3% | UACC-257 melanoma 112% | M14 melanoma 67.7%

NS(=O)(=O)c1ccc(N/C=C/C(=O)c2cc3ccccc3oc2=O)cc1
inactive: NCI-H23 lung 88% | NCI-H226 lung 86.9% | NCI-H322M lung 92.9% | HOP-62 NSCLC 84.7% | HOP-92 NSCLC 76.1% | NCI-H522 lung 96.3% | A549/ATCC NSCLC 97.1% | 786-0 renal 96.1% | COLO 205 colon 102% | DU-145 prostate 109% | K-562 leukemia 94.8% | MALME-3M melanoma 85% | MDA-MB-231 breast 85.2% | RXF 393 renal 102% | SF-268 CNS 95.5% | SF-295 CNS 103% | SF-539 CNS 93% | UACC-257 melanoma 110% | M14 melanoma 89.5%

CCCCn1sc(=O)n(Cc2ccc(CNC(=O)OCc3ccc4c(Br)cc(Br)c(O)c4n3)cc2)c1=O
inactive: NCI-H23 lung 36.1% | NCI-H226 lung 31.6% | NCI-H322M lung 46% | HOP-62 NSCLC 27.1% | HOP-92 NSCLC 37.8% | A549/ATCC NSCLC 18.9% | 786-0 renal 92.2% | COLO 205 colon 114% | K-562 leukemia 12.8% | MALME-3M melanoma 61.1% | MDA-MB-231 breast 38.6% | RXF 393 renal 15.9% | SF-268 CNS 33.9% | SF-295 CNS 13.7% | UACC-257 melanoma 48.4% | M14 melanoma 10.4%
active: NCI-H522 lung -7.12% | DU-145 prostate 6.37% | SF-539 CNS -14%

CCCn1c(=S)sc2c1nc(C)n1c(Nc3ccccc3)nnc21
inactive: NCI-H23 lung 26.6% | NCI-H226 lung 66.9% | NCI-H322M lung 83.9% | HOP-62 NSCLC 75.5% | HOP-92 NSCLC 48.9% | NCI-H522 lung 12.4% | A549/ATCC NSCLC 66.1% | 786-0 renal 54.8% | COLO 205 colon 128% | DU-145 prostate 109% | K-562 leukemia 37.6% | MALME-3M melanoma 65.4% | MDA-MB-231 breast 84.5% | RXF 393 renal 29.3% | SF-268 CNS 99.4% | SF-295 CNS 51.7% | SF-539 CNS 62.9% | UACC-257 melanoma 75.3% | M14 melanoma 89.1%

COc1cc(C2=NN(C(C)=O)C(c3ccc(N(C)C)cc3)C2)cc(OC)c1OC (stereo not drawn)
inactive: NCI-H23 lung 88.8% | NCI-H226 lung 97.8% | NCI-H322M lung 82.7% | HOP-62 NSCLC 83.9% | HOP-92 NSCLC 79.7% | NCI-H522 lung 72.4% | A549/ATCC NSCLC 90.6% | 786-0 renal 79.7% | COLO 205 colon 108% | DU-145 prostate 103% | K-562 leukemia 81.7% | MALME-3M melanoma 87.3% | MDA-MB-231 breast 74.1% | RXF 393 renal 103% | SF-268 CNS 105% | SF-295 CNS 95.1% | SF-539 CNS 91.5% | UACC-257 melanoma 76.7% | M14 melanoma 95%
